# Data from PubChem BioAssay (NCATS).
# Inconclusive results are not listed. Activity calls are given as the source filed them. Calls come from the whole dose curve; as a rule, active = well fitted inhibition curve with a large enough effect; inconclusive = small, poorly fitted or top-dose-only effect; inactive = flat fitted curve, though single readings scatter.
# Target: Voltage-gated inwardly rectifying potassium channel KCNH2 (Homo sapiens) (UniProt Q12809)
# Assay: qHTS Assay for Small Molecule Inhibitors of the Human hERG Channel Activity (AID 588834);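 note: lower thallium flux fluorescence means stronger hERG block; nearly all actives have a fitted effect of over 50% in size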; for activity change, negative = inhibition: top concentration of the series differs between compounds
# Settings: U2OS BacMam hERG, FluxOR thallium flux fluorescence; series mostly up to 92.2 µM; activity change, negative = inhibition: at the top concentration
# Description: NIH Chemical Genomics Center [NCGC]
# National Institutes of Environmental Health Sciences [NIEHS]
# National Toxicology Program [NTP]
# We have developed a 1536-well cell-based assay for quantitative high throughput screening (qHTS) to determine in vitro hERG channel blockage as a measure of cardio toxicity with small molecules. This particular assay uses the U2OS cell line which is derived from human osteosarcoma.
# NCGC Assay Protocol Summary:
# HERG assay (FluxORTM thallium flux assay) was initially developed by Invitrogen/Molecular Probes, and then miniaturized into 1536-well plate in a homogeneous format by NCGC. This assay measures the activity of potassium channel using thallium dye (FluxOR) flux as surrogate measurement for potassium into the cells with a FDSS-7000 kinetic plate reader (Hamamatsu Corp., Hamamatsu City, Japan). The hERG ion channel is transduced into mammalian cells (U2OS) using a baculovirus (Bacmam) construct harboring the hERG K+ ion channel. So far we screened LOPAC1280 library (Sigma), the NTP collection of 1408 compounds, and the NCGC Pharmaceutical Collection (NPC), in which many well defined HERG blockers are present. The rank order potencies of many of these compounds are similar to that of other HERG assays (membrane potential, Rb+ flux, patch clamp, etc). This quick and homogeneous assay is also found to be sensitive, specific, and robust.
# Using the FluxORTM thallium flux assay, the activity of potassium channel using thallium dye (FluxOR) flux as surrogate measurement for potassium into the cells was measured in the U2OS cell line transduced with hERG K+ ion channel using a baculovirus (Bacmam) using Opti-MEM medium (Invitrogen) containing 2% fetal calf serum (FCS, HyCone) following loading buffer addition, compound treatment for around 10 minutes and finally adding stimulation buffer. The assay was performed in black clear Kalypsys 1536-well plates. In the screen, Astemizole was used as positive controls. Library compounds were measured for their ability to cause hERG channel blockage in the cell line, as reflected by a decrease in fluorescence intensity, in a concentration-dependent manner. […] AC50 values were determined from concentration-response data modeled with the standard Hill equation.
# qHTS protocol for hERG-U2OS cellular assay
# [Step] [Parameter] [Value] [Description]
# 1. Day 1: Replace medium in 70-80% confluent T225 flask with 2.5 mL of hERG-BacMam virus plus 12.5 mL of phosphate buffered saline (PBS) (corresponding roughly to a multiplicity of infection ratio of 100 virus particles/cell)
# 2. Incubation: 4 hrs @ room Temperature in Dark
# 3. Reagent; Remove virus; wash once with 25 ml DPBS
# 4. Reagent; 35 ml culture medium
# 5. Incubation; 37 °C overnight
# 6. Day2: Reagent; 3 uL; 2000 U2OS cells/well
# 7. Time; 4 hr; 37 °C incubation
# 8. Loading buffer; 1 uL; 0.7X;
# 9. Incubation: 1hr @ RT in Dark.
# 12. Time; 10min; 37 °C incubation
# 13. Read fluorescence Intensity on FDSS for 10 Sec with 1 sec interval
# 14. Reagent; 1 uL; stimulation buffer
# 15. Read fluorescence Intensity on FDSS for 2 min with 1 sec interval
# 16. Detection; Fluorescence Intensity; FDSS
# % is set by controls: 0 for no effect and ±100 for the full control effect; potency is the fitted concentration of half-maximal effect.
# Sequence of Voltage-gated inwardly rectifying potassium channel KCNH2 (Homo sapiens) (Q12809 whole entry, looked up): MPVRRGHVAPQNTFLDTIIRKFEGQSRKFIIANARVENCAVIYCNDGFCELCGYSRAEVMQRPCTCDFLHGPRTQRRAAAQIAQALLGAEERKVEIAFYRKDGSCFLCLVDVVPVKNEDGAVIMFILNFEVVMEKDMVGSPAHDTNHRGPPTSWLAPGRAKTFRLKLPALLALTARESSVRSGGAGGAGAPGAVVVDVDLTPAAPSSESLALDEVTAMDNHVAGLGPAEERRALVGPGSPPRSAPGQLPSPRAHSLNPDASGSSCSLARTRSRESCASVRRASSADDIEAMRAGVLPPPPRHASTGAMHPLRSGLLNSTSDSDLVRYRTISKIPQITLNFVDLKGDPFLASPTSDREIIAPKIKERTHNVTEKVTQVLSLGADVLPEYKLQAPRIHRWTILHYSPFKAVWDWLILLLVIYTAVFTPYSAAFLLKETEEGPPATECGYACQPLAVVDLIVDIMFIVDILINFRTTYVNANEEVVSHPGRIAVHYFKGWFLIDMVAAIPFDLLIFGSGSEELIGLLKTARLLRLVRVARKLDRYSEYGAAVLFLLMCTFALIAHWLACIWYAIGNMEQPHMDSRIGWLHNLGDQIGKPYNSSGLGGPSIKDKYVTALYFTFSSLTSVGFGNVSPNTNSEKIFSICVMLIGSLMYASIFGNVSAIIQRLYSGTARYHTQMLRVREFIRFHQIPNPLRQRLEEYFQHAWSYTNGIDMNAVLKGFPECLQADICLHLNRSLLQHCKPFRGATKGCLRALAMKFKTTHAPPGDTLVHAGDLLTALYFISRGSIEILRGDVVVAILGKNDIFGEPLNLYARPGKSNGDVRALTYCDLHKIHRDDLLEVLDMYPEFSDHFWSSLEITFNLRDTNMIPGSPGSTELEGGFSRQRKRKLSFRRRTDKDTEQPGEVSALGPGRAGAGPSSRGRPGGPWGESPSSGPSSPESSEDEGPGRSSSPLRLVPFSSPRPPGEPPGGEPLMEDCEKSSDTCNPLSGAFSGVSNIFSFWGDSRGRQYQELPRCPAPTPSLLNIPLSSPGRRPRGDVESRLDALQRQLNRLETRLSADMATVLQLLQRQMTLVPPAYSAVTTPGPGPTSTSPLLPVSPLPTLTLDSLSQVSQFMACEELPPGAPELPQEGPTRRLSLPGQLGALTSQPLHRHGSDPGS
Structure (SMILES),"activity change, negative = inhibition",Potency
C=CCCl,5.57% (inactive),–
Nc1ccc(Cl)c(Cl)c1,2.04% (inactive),–
Nc1cc(Cl)cc(Cl)c1,4.75% (inactive),–
O=S(=O)(O)F,0.166% (inactive),–
O=[N+]([O-])c1ccccc1O,6.46% (inactive),–
O=C(O)C(Cl)(Cl)Br,-3.76% (inactive),–
ClP(Cl)(Cl)(Cl)Cl,12% (inactive),–
C/C=C/C=O,11.4% (inactive),–
O=C(Cl)OCc1ccccc1,-1.42% (inactive),–
CN(C)C(=O)Cl,-0.549% (inactive),–
CN(C)c1ccc(N(C)C)cc1,9.87% (inactive),–
O=[N+]([O-])c1cccc2c([N+](=O)[O-])cccc12,-1.37% (inactive),–
CC(C#N)CCC#N (stereo not given),-0.177% (inactive),–
CC(=O)CCC(C)=O,-1.28% (inactive),–
CN(C)c1ccc(N)cc1,–,35.5 µM (active)
Cc1cc(Cl)ccc1O,12.8% (inactive),–
O=[N+]([O-])c1ccc2c3c(cccc13)CC2,-10.3% (inactive),–
C=CC=O,10.7% (inactive),–
N#CCCCCC#N,1.29% (inactive),–
BrCC(Br)C1CCC(Br)C(Br)C1 (stereo not given),–,22.4 µM (active)

Structure (SMILES),"activity change, negative = inhibition",Potency
CN(C)c1ccccc1,-0.142% (inactive),–
Oc1c(Cl)cccc1Cl,4.61% (inactive),–
CCCCOCC1CO1 (stereo not given),8.56% (inactive),–
Cc1cccc(C)c1N,-0.197% (inactive),–
N#C/C(N)=C(/N)C#N,0.646% (inactive),–
C=CCBr,0.897% (inactive),–
Nc1c(Cl)cc([N+](=O)[O-])cc1Cl,-15.2% (inactive),–
O=C(O)C(Cl)Br (stereo not given),1.68% (inactive),–
CC(C)(C)c1ccccc1O,4.54% (inactive),–
OC[P+](CO)(CO)CO,0.39% (inactive),–
N#CCCC#N,14.5% (inactive),–
CSSC,2.46% (inactive),–
CCCCCCCCCCCCCl,-1.94% (inactive),–
CN(C)C(=O)Nc1ccc(Cl)cc1,3.73% (inactive),–
COC(=O)c1ccccc1N,6.57% (inactive),–
CC(=O)NNc1ccccc1,-0.321% (inactive),–
CC(C)[N+](=O)[O-],9.34% (inactive),–
Oc1cc(Cl)c(Cl)c(Cl)c1,8.29% (inactive),–
Cc1ccc(N)cc1Cl,-2.21% (inactive),–
CCBr,15.2% (inactive),–
